Screening data from PubChem BioAssay.
Shown are actives, neighbours in structure and some others; about 2.3% of the full set was active somewhere.
CHO-K1 Ca PAM: counter-screen for M1 PAMs: effect in parental CHO-K1 cells | 0.02% of 360,000 active | activation, % at 3 µM | ATP EC20, Fluo-8 calcium fluorescence; 0% at ATP EC20, 100% at ATP max;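 active means activation above the run cutoff, the mean activation of all test compounds plus 3 SD, cut at about 40% in these data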;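 further: peak over basal fluorescence ratio in a 140 s read after ATP addition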
CHRM1 agonist: activates human CHRM1 receptor; AID 588814; CHO-K1 hM1, Fluo-8 calcium fluorescence, agonist mode; 0% DMSO, 100% acetylcholine EC100; P11229; 0.33% of 360,000 active; activation, % at 3 µM;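 active means activation above the run's mean compound activation plus 3 SD, cut at about 16% in these data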;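 further: peak over basal fluorescence ratio within a 140 s kinetic read after compound addition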
Target sequence (P11229 whole entry, looked up): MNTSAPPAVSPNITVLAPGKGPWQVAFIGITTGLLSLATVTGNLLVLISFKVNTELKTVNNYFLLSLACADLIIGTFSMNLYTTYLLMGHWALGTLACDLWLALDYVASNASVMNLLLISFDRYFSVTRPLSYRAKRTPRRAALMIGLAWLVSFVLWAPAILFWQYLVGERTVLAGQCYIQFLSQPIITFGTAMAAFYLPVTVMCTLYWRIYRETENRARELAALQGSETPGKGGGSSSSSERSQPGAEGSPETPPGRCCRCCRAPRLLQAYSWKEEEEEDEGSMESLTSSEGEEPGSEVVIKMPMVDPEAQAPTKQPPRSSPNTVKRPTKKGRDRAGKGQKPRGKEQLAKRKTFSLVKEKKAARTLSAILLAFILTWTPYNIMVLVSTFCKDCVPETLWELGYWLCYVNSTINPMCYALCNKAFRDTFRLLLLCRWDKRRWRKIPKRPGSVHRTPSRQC
CHRM1 antagonist: human CHRM1 antagonism. P11229. CHO-K1 hM1, Fluo-8 calcium fluorescence, ACh EC80 antagonist. inhibition, % at 3 µM. 1.3% of 360,000 active;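 active means percent inhibition above its own plate's cutoff, namely the mean of that plate's compound wells plus 3 SD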;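 further: peak over basal fluorescence ratio during 140 s after agonist addition; 0% = ACh EC80 plus DMSO and 100% = DMSO alone without agonist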
CHO-K1 Ca antag: counter-screen for M1 antagonists: effect in parental CHO-K1 cells; ATP-induced calcium, Fluo-8 fluorescence; inhibition, % at 3 µM; 0.6% of 360,000 active; AID 602250;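 active means inhibition above a per-plate cutoff, the plate's mean sample inhibition plus 3 SD, cut at about 24% in these data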;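 further: 0% = DMSO plus EC80 ATP and 100% = DMSO alone without ATP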
CHO-K1 Ca ag: counter-screen for M1 agonists: effect in parental CHO-K1 cells. Fluo-8 calcium fluorescence; scaled to maximal ATP response, vehicle zero. 0.48% of 360,000 active. AID 602248. activation, % at 3 µM; in the data active means activation above about 15%;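 further: untransfected CHO-K1 host cells lacking M1 receptor as counterscreen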
CHRM1 PAM: potentiates human M1 receptor response to acetylcholine; AID 588819; P11229; activation, % at 3 µM; CHO-K1 hM1, Fluo-8 calcium fluorescence, ACh EC20; 0% = ACh EC20, 100% = maximal ACh; 0.088% of 360,000 active; in the data active means activation above about 19%, passing the limit was not always enough
* = called active by the depositor; x = no result shown.

SMILES	CHO-K1 Ca PAM	CHRM1 agonist	CHRM1 antagonist	CHO-K1 Ca antag	CHO-K1 Ca ag	CHRM1 PAM
CN1C(=O)/C(=C/c2ccccc2OCc2ccc(F)cc2)N(C)C1=S	-4	-10	100*	-1	-1	-23
O=C(N/N=C/c1ccc(Cl)cc1)c1ccc2nc[nH]c2c1	-4	0	29*	5	5	-14
O=C(c1ccc(NC2=NC3CS(=O)(=O)CC3S2)cc1)N(CCO)Cc1ccccc1 (stereo unspecified)	-2	0	-10	36*	0	3
CN(C)CC[C@@H](c1ccc(Br)cc1)c1ccccn1	-2	-8	42	6	0	-26
O=C(NC(Nc1nc2ccc([N+](=O)[O-])cc2s1)(C(F)(F)F)C(F)(F)F)c1cccnc1	13	5	23	24*	9	-5
Cc1cccc(N2CCN(C(=O)c3ccc(NS(=O)(=O)c4c(C)noc4C)cc3)CC2)c1C	7	-3	-2	2	0	1
CC(C)(C)CN1C(=O)C(=O)NC[C@@H]1CC1CCCCC1	-5	x	x	-8	0	x
O=C(CC(c1ccccc1)c1cc(Cl)ccc1O)N1CCCC1 (stereo unspecified)	24	-4	4	-11	12	-5
COc1ccc2c(c1)C=C(CN1CCN(C3CCCC3)C(CCO)C1)CO2 (stereo unspecified)	15	-4	95*	-19	0	-20
CCOC(=O)c1ccc(CNCc2ccc(Br)cc2)cc1	-11	3	65*	9	0	-17
CC(=O)Nc1ccc(S(=O)(=O)NN=c2sc3ccccc3n2C)cc1N	17	-3	-11	-5	1	4
C=CCOc1ccc(C[C@H](N)C(=O)NC[C@H]2O[C@@H](n3cc(C)c(=O)[nH]c3=O)C[C@@H]2O)cc1	19	-3	-9	-11	1	6
Cc1cc(Oc2ccccc2)nc(-c2ccccc2)n1	6	-4	-10	-36	-1	9
Cc1cc(Cl)c(OCCOCCN2CCCC(C)C2)c(Br)c1 (stereo unspecified)	5	-7	62*	-14	2	-28
C[C@H]1CCCCO[C@@H](CN(C)C(=O)NC2CCCCC2)[C@@H](C)CN([C@@H](C)CO)C(=O)c2cc(NC(=O)Cc3ccccc3)ccc2O1	9	-9	-4	-9	0	-3
O=C1NC[C@H](CCCCN2C[C@H](Cc3ccccc3)N(CCc3ccccc3)C(=O)C2=O)N(CCC2CCCCC2)C1=O	16	x	x	-17	0	x
Cc1ccccc1OCCCN1C(=O)C(=O)c2cccc(C)c21	20	22*	-11	-2	3	7
CCN(CC(=O)Nc1ccc(NC(C)=O)cc1)C(=O)C1CC1	5	1	-4	-4	0	10
CCCC(=O)Nc1nnc(Cc2ccccc2)s1	-7	-2	14	31*	0	-8
CC1(C(=O)Nc2ccc(Cl)c(Cl)c2)CCN1C(=O)Cc1cccc2ccccc12 (stereo unspecified)	16	-2	-13	-17	0	3
COC(=O)c1ccc(C2c3[nH]c4ccccc4c3C[C@H]3C(=O)N(C)CC(=O)N23)cc1 (stereo partly specified)	-7	0	12	-16	2	-2
Cc1c(C(=O)OC(C)C(C)C[N+](C)(C)C)oc2ccccc12 (stereo unspecified)	0	-6	99*	9	0	-24
CCCc1nc2c3ccccc3ccn2c1Cc1cccc(F)c1	15	-6	56*	-20	1	-26
Cc1ccc(C(=O)N(Cc2ccccc2)C(C)(C)C)cc1C	4	-7	51*	10	0	-26
COc1ccc(OC)c2sc(N3CCN(c4ccccc4)CC3)nc12	-5	0	9	28*	0	6
SMILES	CHO-K1 Ca PAM	CHRM1 agonist	CHRM1 antagonist	CHO-K1 Ca antag	CHO-K1 Ca ag	CHRM1 PAM
CC1=CC(C)(C)N(C(=O)c2ccccc2)c2ccc(C)cc21	31	28*	-8	-2	10	6
S=C(Nc1ccc(Br)cc1)Nc1ccc2c(c1)OCCO2	-15	-1	31*	1	3	-11
COc1ccc(CN2C(=O)C(CC(=O)NC3CCCC3)CC(C(=O)N3CCOCC3)=C2C)cc1 (stereo unspecified)	-5	-6	10	24*	0	-2
COC(=O)c1cc(=O)nc(NNC(C)=O)s1	12	-6	3	-3	0	-2
COc1ccc(S(=O)(=O)NCc2ccc(C(=O)NCCN(C)Cc3ccccc3)cc2)cc1	-9	-10	-8	8	0	-5
CCCCNC(=O)C1(C)CCCCN1C(=O)c1cc2ccccc2s1 (stereo unspecified)	17	-4	-4	-8	1	3
CCn1c(C)cs/c1=N\C(=S)Nc1ccccc1C	-14	-7	-1	24*	0	4
Nc1ccc(N2CCN(c3cccc(Cl)c3)CC2)cc1	24	-11	-6	-5	3	-1
Cn1c(CCN2CCCCC2)nc2cc(NC(=O)NC3CCCCC3)ccc21	18	-5	12	-21	0	-10
CC(C)(C)n1nnnc1C(c1cccs1)N(Cc1cccnc1)Cc1ccco1 (stereo unspecified)	23	-2	98*	-10	0	-19
O=C(COc1ccc2ccccc2c1)Nc1ccncc1	0	0	18	24*	14	-3
CCN1C(=O)[C@@H]2Cc3c([nH]c4ccccc34)C(c3ccc(OC)cc3)N2C1=S (stereo partly specified)	9	-4	71*	-5	6	-31
CC(C)(C)N(CC#CCC(O)(c1ccccc1)c1ccccc1)CCO	16	-8	13	-11	1	-14
COc1ccc(CNc2ncnc3cc(Cl)ccc23)cc1OC	2	-1	9	-2	11	-3
CCC1(c2ccccc2)NC(=O)N(CC(=O)Nc2ccccc2N2CCCC2)C1=O (stereo unspecified)	-8	13	-14	10	5	10
COCCn1c(SCc2ccc(C(=O)OC)o2)nc2ccccc2c1=O	-7	-10	-4	-2	2	-2
Cc1cc(C)cc(C(=O)N2CCCCCC2)c1	5	-7	-2	-9	1	1
O=C(NNC(=O)c1cc(-c2ccccc2)nc2ccccc12)Nc1cccc(Cl)c1	10	-1	25*	7	4	-11
CCOc1cc(C)c(S(=O)(=O)Nc2ccc3cn[nH]c3c2)cc1C	-3	6	32*	23	9	-14
